# Most compounds without a hit are left out; they make up all but 2.4% or so of the library.
# D2 antag = antagonizes the human D2 dopamine receptor; AID 485344; HEK293 TREx D2 cells, calcium flux, dopamine EC80; 340,000 tested, 2% active; inhibition, % at 10 µM; P14416; in the data active = inhibition above about 30%; inactive = below that, where a call was filed; also: 0% is about no effect
# Target sequence (P14416 whole entry, looked up): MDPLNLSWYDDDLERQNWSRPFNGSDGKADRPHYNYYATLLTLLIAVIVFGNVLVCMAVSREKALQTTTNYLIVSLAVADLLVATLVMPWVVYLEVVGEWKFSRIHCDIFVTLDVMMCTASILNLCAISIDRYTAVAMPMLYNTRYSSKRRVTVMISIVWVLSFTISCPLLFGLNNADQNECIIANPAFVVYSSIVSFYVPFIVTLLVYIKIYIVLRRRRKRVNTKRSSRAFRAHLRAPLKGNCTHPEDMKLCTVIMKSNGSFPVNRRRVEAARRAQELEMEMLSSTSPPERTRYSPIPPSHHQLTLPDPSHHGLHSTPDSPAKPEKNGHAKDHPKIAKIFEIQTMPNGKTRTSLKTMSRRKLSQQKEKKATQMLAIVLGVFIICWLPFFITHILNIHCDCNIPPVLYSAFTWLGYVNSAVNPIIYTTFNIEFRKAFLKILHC
#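 Cells plated overnight at 30 C with tetracycline; no-wash calcium dye, 30–90 min RT; 10 s baseline; compound pinned; 180 s read; EC80 dopamine added; another 180 s read.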
# D2 ag-1 = agonists of human D2 dopamine receptor. activation, % at 2 µM. P14416. 340,000 tested, 0.53% active. AID 485358. HEK293 T-REx D2 cells, calcium flux agonist mode;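 active = activation over 3 SD above normal in the single-dose calcium agonist read, cut at about 30% in these data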; also: 0% is about no effect
#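 Agonism is scored from calcium flux in a force-coupled, inducible HEK293 cell line expressing D2, read kinetically for 180 s after compound addition against dopamine controls.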
# D2 PAM-1 = positively modulates the human D2 dopamine receptor allosterically | potentiation, % at 10 µM | P14416 | HEK293 T-REx D2, calcium flux, EC20 dopamine potentiation | AID 485347 | 340,000 tested, 0.34% active;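 active = potentiation over 3 SD above the plate norm, cut at about 30% in these data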; also: 0% is about no effect
#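 Primary screen. Calcium kinetics in induced HEK293 T-REx D2 cells: compound pre-addition 180 s, EC20 dopamine, 180 s more.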
# D2 PAM-2 = positive allosteric modulators of human D2 dopamine receptor. P14416. DiscoveRx D2 beta-arrestin cells, luminescence, 90 min; 100% = 57 uM dopamine signal. potentiation, % (no concentration beside the values). 360,000 tested, 0.23% active. AID 624464; in the data active = potentiation above about 50%
#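 PathHunter beta-arrestin assay in DiscoveRx D2 cells. Compounds were added with an EC20 of dopamine (50 nM final) for 90 min at 37 deg C. Luminescence was read 1 h after detection reagent, with 57 uM dopamine as the EC100 control.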
# D2 ag-2 = human D2 receptor agonism in beta-arrestin assay. P14416. DiscoveRx PathHunter D2 beta-arrestin, luminescence, 90 min; 100% = 57 uM dopamine signal. activation, % (test concentration not listed). 360,000 tested, 0.084% active; in the data active = activation above about 40%
#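 Agonist mode: compounds alone added to overnight-plated D2 PathHunter cells for 90 min at 37 C, with 57 uM final dopamine (EC100) defining full response. Beta-arrestin recruitment detected by chemiluminescent reagent, read after 1 h at ambient temperature.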
# Numbers without * were called inactive; u = inconclusive; x = not tested or not shown.
SMILES,D2 antag,D2 ag-1,D2 PAM-1,D2 PAM-2,D2 ag-2
CC(C)(C)OC(=O)NCCCCCNC(=O)c1[nH]cnc1C(=O)Nc1ccc(Cl)cc1,-5,-1,-2,-2,-1
CCOC(=O)c1ccc(NC(=O)CSC2=NC(=O)C(CC)C(=O)N2)cc1 (configuration not stated),47*,1,4,-14,-3
OC(CNCc1ccccc1)c1ccccc1 (configuration not stated),6,1,-12,-6,-4
COc1ccc(CN2CCC(C(N)=O)CC2)cc1OCc1ccccc1,-2,0,-4,0,-4
CCOC(=O)c1c(CN2CCOCC2)oc2ccc(OC)cc12,-11,0,31*,-11,-3
Cc1ccccc1N1CCN(Cc2cc3c(cc2[N+](=O)[O-])OCO3)CC1,-20,0,0,-41,5
CCOC(=O)c1c(C)oc2ncnc(Nc3cccc(C(F)(F)F)c3)c12,x,1,1,x,x
COc1cccc(NC(=O)CSc2nccn2-c2cccc(OC)c2)c1,-1,1,-16,-34,-3
CS(=O)(=O)Oc1ccc2c(c1)O/C(=C\C=C\c1ccccc1)C2=O,38*,3,-3,-3,3
O=C(c1ccc(Oc2ccccc2)cc1)c1nc2c(n1O)CCCC2,31*,0,4,1,5
COc1ccc(C(=O)OCC(=O)NC2CCCCCC2)c(OC)c1,10,0,-2,-1,2
O=C(c1ccccc1)c1ccc2c(c1)OCCOCCOCCOCCO2,50*,-2,10,-7,-3
O=C1CSCc2nc3ccccc3n21,x,x,x,-15,-3
C[C@H](NC(=O)c1ccco1)C(=O)OCC(=O)N1CC(=O)Nc2ccccc21,x,x,x,-4,-1
NC(=O)c1c(NC(=O)Cc2ccccc2)sc2c1CCN(Cc1ccccc1)C2,47*,1,-18,-11,3
Cc1scc(C(=O)N/N=C/c2ccc(Cl)s2)c1C,-2,-2,-13,-32,4
COc1cccc(C(=O)CC2(O)C(=O)N(Cc3ccccc3)c3ccccc32)c1 (configuration not stated),x,5,16,x,x
Cc1ccc(C)c2[nH]c(=O)c(CN(CC3CCCO3)C(=S)NCc3ccco3)cc12 (configuration not stated),6,-1,2,1,1
CN(CC(=O)Nc1cccc(F)c1)C(=O)c1ccc2c(c1)S(=O)(=O)N=C1CCCCCN12,-1,1,32*,-12,-5
CC/C(=N/Nc1ccc(Cl)cc1)c1cnnc(SC)n1,34*,0,6,-9,-2
Cc1nn(-c2ccc(F)cc2)c(-n2cccc2)c1C(=O)NCCCN1CCN(c2ccccc2F)CC1,x,22,-23,x,x
S=C(NCc1ccc2c(c1)OCO2)NC1CCN(Cc2ccccc2)CC1,103*,2,-46,-10,-2
Cc1ccc(OCc2cc(C(=O)N3CC4C[C@@H]5CC3C[C@H](C4)C5)no2)cc1C,-13,1,-2,0,-4
COc1cc(O)c2c(c1)OC(C)(C)CC2=O,4,1,x,-5,-2
CCOc1ccc(NC(=O)c2cc(S(=O)(=O)N3CCOCC3)cn2C)cc1,-6,0,2,-7,-3
SMILES,D2 antag,D2 ag-1,D2 PAM-1,D2 PAM-2,D2 ag-2
O=C(NCc1ccccc1F)c1ccc2ccccc2n1,-11,13,34*,-6,-1
O=C(CSc1ncnc2nc[nH]c12)c1ccc([N+](=O)[O-])cc1,-1,-1,3,56*,14
CCCCCCn1ccc(=N)cc1,36*,-1,-1,-7,-4
O=C(CN1CCCN(Cc2ccc(F)cc2Cl)C1=O)NC1CCCCCCC1,-7,1,-4,-16,-1
CCCC(=O)Nc1ccccc1C(=O)OCc1cc(=O)n2nc(C(C)C)sc2n1,x,0,9,x,x
Cc1ccc(N/C(N)=N/c2nc3c(c(=O)[nH]2)CCCC3)c(C)c1,-10,-1,-1,-7,3
C1=CC2c3ccccc3NC(c3ccncc3)C2C1 (configuration not stated),-16,1,3,70*,14
CCn1cc(CN2CCC(C(=O)Nc3cccc(-c4cccc(F)c4)c3)CC2)cn1,-5,2,-29,-36,-3
CCCSc1nnc(Sc2nnnn2-c2ccccc2)s1,44*,-2,2,-12,-2
O=C1CCCCCC1C1(O)C(=O)Nc2ccccc21 (configuration not stated),-4,1,42*,-4,2
COCC(=O)Nc1ncc(S(=O)(=O)c2ccc([N+](=O)[O-])cc2)s1,3,0,-3,u,u
CC1(C)CC(=O)C/C(=N/Nc2nc3ccccc3s2)C1,36*,1,7,-3,-3
CCN1CCCC1CNC(=O)c1cc2ccc(OC)cc2[nH]1 (configuration not stated),9,0,0,-25,-3
COC(=O)c1[nH]c2cc(C)ccc2c1NC(=O)CN1CCN(c2ccccc2OC)CC1,70*,0,-20,-35,-4
Cn1c(=O)c2c(nc(NCC3CCCO3)n2Cc2ccccc2)n(C)c1=O (configuration not stated),12,0,40*,-12,0
COc1ccccc1NC(=O)NCCN1CCN(c2cccc(Cl)c2)CC1,53*,10,-21,-22,-3
O=C(NCCCN1CCN(c2ccccc2)CC1)c1nnc(Cc2c(F)cccc2Cl)o1,x,x,-21,x,x
O=C(Nc1ccc(OC(F)(F)F)cc1)c1ccc2nc[nH]c2c1,62*,1,-9,13,4
Cn1c(NCCO)nc2c(c1=O)C1(CCCCC1)Cc1ccccc1-2,68*,2,-8,-15,-6
NC(=O)c1c(NC(=O)C2COc3ccccc3O2)sc2c1CCN(Cc1ccccc1)C2 (configuration not stated),-2,42*,-3,-23,-15
Cc1ccccc1C(=O)NC1CCN(C(=O)N2CCOCC2)CC1,12,0,36*,-3,-1
CCOc1cc(CN2CCCCCC2)ccc1OC,7,0,-12,-5,-7
Cc1noc(C)c1S(=O)(=O)N1CCN(c2ccccc2)CC1,38*,1,0,-7,-7
CCOc1ccc(S(=O)(=O)N2CCOCC2)cc1NC(=O)CN1C(=O)NC(CC)(c2ccccc2)C1=O (configuration not stated),-13,0,-1,0,1
COc1ccc(NC(=O)c2ccc(Br)c(S(=O)(=O)N3CCOCC3)c2)cc1,-21,2,33*,2,-2
O=C(CSc1nnnn1Cc1ccccc1)NCC(=O)c1ccccc1,-18,0,-4,-24,-1
O=S(=O)(c1ccc(SCCOc2cccc(Br)c2)nc1)N1CCCC1,42*,0,-3,-29,-2
COc1cccc(C(=O)NC2CC3CCC(C2)N3Cc2ccccc2)c1 (configuration not stated),96*,1,-14,-6,0
CCN1C(=O)C(CC(=O)Nc2ccc(OC)cc2)N(CCCN2CCN(c3ccc(F)cc3)CC2)C1=S (configuration not stated),57*,-1,x,7,14
